Assay results published in ChEMBL document CHEMBL3988442, “University of Dundee, Small-Polar-MMV Screening Library” (2021).
Where “and” joins values, the source holds several entries; their conditions need not be identical. Equal values may be shown once. For some of these results: Results with a measured potency or affinity are listed apart.

Assays:
Set-up in all cases: scale not given: direction of the effect not stated beside the values
[1] = biological target: Protein translocase subunit SecA (Escherichia coli (strain K12)) (UniProt P10408); test: Assay to Identify E. coli SecA ATPase Inhibitors; type: functional; conditions: 30 µM
Sequence of Protein translocase subunit SecA (Escherichia coli (strain K12)) (P10408 whole entry): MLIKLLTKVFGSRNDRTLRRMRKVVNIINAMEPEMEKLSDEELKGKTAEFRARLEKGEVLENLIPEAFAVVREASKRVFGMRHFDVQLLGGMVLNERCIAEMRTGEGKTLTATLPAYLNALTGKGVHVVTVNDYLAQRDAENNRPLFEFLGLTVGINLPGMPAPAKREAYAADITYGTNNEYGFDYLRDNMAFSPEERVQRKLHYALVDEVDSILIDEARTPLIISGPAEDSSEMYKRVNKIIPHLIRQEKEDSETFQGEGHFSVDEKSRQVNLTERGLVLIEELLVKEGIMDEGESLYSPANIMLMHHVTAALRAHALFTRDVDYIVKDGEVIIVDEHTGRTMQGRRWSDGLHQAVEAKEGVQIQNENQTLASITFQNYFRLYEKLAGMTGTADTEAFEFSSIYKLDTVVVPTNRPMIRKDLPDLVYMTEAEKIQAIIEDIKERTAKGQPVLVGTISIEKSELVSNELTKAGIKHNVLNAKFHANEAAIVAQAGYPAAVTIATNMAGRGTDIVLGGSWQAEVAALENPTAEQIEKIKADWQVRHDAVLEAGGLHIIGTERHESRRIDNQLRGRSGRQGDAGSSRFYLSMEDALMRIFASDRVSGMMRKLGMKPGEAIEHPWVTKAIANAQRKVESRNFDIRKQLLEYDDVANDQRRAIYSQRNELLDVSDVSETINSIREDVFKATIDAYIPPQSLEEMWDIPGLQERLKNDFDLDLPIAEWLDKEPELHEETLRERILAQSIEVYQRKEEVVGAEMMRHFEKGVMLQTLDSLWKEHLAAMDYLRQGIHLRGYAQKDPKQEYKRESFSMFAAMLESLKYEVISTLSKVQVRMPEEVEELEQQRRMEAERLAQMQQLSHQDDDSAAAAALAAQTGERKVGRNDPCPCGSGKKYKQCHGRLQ

[2] = biological target: T1, Ubiquitin-activating enzyme e1, putative (Leishmania donovani (strain BPK282A1)) (UniProt E9BSI1); test: Leishmania donovani Ubiquitin Activating Enzyme (LdE1); type: functional; conditions: 30 µM
T1 sequence (whole entry): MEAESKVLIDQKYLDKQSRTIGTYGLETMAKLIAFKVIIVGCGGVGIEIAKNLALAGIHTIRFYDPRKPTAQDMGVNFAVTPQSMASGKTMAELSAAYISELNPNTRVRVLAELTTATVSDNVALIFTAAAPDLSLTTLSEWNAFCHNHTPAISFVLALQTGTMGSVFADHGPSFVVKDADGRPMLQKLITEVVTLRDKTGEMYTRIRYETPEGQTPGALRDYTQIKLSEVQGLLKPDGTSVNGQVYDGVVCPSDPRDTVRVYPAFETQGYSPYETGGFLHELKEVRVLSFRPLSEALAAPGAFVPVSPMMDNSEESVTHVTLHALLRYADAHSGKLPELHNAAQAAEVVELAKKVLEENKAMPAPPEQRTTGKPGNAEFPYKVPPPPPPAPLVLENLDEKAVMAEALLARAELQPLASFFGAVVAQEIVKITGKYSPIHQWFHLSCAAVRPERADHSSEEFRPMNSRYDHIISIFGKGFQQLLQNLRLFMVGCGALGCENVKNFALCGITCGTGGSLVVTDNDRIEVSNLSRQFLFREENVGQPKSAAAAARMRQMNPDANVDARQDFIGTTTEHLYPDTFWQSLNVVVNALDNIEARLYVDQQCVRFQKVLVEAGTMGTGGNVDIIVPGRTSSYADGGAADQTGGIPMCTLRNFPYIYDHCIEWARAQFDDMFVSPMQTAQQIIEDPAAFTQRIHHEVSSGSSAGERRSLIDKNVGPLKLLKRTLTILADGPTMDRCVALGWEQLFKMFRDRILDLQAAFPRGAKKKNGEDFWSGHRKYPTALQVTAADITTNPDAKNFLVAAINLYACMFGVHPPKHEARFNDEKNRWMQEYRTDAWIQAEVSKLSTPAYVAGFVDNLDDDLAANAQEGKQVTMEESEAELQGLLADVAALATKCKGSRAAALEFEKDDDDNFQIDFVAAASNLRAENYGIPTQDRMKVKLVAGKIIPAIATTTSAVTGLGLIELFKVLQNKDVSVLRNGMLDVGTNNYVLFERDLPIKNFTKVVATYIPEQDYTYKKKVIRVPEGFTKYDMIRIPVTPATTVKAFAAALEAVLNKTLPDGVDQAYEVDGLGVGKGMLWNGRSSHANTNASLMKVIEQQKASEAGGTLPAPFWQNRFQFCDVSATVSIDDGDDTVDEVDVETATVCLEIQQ

[3] = biological target: AMP-activated protein kinase, AMPK (Homo sapiens) (UniProt P54646+O43741+P54619+Q9UGJ0+Q9Y478+Q13131+Q9UGI9); test: AMP-dependent Kinase enzyme assay. An in vitro enzyme assay that detects ADP turnover that is directly proportional to AMPK activity. This uses naive AMPK that is activated during the assay with MK-8722; type: functional; conditions: 30 µM
[4] = biological target: Sialic acid-binding Ig-like lectin 9 (Homo sapiens) (UniProt Q9Y336); test: Hs-Siglec9 ALPHAscreen SOP 20170721; conditions: 10 µM
Sequence of Sialic acid-binding Ig-like lectin 9 (Homo sapiens) (Q9Y336 whole entry): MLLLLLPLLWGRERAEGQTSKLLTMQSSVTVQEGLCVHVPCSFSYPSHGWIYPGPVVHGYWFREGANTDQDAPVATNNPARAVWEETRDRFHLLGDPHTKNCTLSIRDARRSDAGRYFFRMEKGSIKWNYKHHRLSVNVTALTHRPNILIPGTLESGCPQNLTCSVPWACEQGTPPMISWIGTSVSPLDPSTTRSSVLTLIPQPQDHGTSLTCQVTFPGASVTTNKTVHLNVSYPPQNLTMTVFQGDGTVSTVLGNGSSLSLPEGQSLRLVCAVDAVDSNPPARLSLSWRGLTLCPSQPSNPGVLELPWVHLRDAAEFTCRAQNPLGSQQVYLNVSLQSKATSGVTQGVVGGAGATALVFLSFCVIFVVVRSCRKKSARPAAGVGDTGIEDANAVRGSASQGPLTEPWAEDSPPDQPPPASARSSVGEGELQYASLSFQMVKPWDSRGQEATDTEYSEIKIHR

Trypanosoma cruzi = test: Trypanosoma cruzi phosphomannomutase and mannose-1-phosphate guanylyltransferase assay; type: functional; conditions: 10 µM
[5] = biological target: T2, Arginase-2, mitochondrial (Homo sapiens) (UniProt P78540); test: in vitro enzyme assay to detect the production of urea directly proportional to the activity of Arginase II; type: functional; conditions: 33.3 µM; further: in the data most compounds retested in dose-response had high values
T2 sequence (whole entry): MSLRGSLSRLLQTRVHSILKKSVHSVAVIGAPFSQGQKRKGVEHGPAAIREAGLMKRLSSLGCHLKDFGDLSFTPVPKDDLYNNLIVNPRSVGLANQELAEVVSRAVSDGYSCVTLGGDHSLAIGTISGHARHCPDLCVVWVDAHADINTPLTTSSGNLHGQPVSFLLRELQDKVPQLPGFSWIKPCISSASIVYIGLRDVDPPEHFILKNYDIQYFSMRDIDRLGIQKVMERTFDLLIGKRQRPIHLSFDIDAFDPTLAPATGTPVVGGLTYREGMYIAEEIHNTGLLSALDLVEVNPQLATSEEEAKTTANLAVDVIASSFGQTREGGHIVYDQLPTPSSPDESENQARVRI

N/A = test: Trypanosoma cruzi proteasome luciferase counter-screen; type: functional; conditions: 9.37 µM
Homo sapiens = species on record: Homo sapiens; test: To identify inhibition of the IFN signalling (Jak-Stat) pathway via expression of an eGFP reporter gene under the control of an IFN-stimulated response element (ISRE) containing MxA promoter.; type: functional; conditions: 30 µM
[6] = biological target: T3, Tyrosyl-tRNA synthetase, putative (Trypanosoma cruzi (strain CL Brener)) (UniProt Q4DSP6); test: Trypanosoma cruzi tyrosyl tRNA synthetase (TcYRS) _High Tyrosine SOP; type: functional; conditions: 30 µM; further: in the data most compounds retested in dose-response had high values
T3 sequence (whole entry): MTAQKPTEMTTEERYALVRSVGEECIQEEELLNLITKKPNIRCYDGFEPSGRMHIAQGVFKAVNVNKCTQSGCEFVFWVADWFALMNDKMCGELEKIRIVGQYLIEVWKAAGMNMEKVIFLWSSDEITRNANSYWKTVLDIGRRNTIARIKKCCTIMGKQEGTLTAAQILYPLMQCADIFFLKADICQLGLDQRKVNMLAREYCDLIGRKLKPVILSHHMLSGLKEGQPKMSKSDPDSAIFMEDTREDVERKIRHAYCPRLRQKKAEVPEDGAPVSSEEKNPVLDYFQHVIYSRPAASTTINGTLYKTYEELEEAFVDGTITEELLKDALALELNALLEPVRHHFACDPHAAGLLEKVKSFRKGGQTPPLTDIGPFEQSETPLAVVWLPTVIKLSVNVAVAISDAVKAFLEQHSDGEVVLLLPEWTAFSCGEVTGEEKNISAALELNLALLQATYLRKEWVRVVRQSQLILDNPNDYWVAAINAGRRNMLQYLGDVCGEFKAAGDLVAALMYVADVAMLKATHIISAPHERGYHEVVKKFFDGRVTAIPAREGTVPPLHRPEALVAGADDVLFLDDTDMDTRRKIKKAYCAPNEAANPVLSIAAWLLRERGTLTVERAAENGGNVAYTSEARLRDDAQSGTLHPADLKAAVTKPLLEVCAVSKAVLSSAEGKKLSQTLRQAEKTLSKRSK

[7] = biological target: T3, Tyrosyl-tRNA synthetase, putative (Trypanosoma cruzi (strain CL Brener)); test: Trypanosoma cruzi tyrosyl tRNA synthetase (TcYRS) SOP; type: functional; conditions: 30 µM
[8] = biological target: Chromo domain-containing protein 1 (Saccharomyces cerevisiae (strain ATCC 204508 / S288c) (Baker's yeast)) (UniProt P32657); test: ScCHD-1 Enzyme Inhibition Assay; type: functional; conditions: 30 µM; further: in the data most compounds retested in dose-response had high values
Sequence of Chromo domain-containing protein 1 (Saccharomyces cerevisiae (strain ATCC 204508 / S288c) (Baker's yeast)) (P32657 whole entry, the tested form may be a part): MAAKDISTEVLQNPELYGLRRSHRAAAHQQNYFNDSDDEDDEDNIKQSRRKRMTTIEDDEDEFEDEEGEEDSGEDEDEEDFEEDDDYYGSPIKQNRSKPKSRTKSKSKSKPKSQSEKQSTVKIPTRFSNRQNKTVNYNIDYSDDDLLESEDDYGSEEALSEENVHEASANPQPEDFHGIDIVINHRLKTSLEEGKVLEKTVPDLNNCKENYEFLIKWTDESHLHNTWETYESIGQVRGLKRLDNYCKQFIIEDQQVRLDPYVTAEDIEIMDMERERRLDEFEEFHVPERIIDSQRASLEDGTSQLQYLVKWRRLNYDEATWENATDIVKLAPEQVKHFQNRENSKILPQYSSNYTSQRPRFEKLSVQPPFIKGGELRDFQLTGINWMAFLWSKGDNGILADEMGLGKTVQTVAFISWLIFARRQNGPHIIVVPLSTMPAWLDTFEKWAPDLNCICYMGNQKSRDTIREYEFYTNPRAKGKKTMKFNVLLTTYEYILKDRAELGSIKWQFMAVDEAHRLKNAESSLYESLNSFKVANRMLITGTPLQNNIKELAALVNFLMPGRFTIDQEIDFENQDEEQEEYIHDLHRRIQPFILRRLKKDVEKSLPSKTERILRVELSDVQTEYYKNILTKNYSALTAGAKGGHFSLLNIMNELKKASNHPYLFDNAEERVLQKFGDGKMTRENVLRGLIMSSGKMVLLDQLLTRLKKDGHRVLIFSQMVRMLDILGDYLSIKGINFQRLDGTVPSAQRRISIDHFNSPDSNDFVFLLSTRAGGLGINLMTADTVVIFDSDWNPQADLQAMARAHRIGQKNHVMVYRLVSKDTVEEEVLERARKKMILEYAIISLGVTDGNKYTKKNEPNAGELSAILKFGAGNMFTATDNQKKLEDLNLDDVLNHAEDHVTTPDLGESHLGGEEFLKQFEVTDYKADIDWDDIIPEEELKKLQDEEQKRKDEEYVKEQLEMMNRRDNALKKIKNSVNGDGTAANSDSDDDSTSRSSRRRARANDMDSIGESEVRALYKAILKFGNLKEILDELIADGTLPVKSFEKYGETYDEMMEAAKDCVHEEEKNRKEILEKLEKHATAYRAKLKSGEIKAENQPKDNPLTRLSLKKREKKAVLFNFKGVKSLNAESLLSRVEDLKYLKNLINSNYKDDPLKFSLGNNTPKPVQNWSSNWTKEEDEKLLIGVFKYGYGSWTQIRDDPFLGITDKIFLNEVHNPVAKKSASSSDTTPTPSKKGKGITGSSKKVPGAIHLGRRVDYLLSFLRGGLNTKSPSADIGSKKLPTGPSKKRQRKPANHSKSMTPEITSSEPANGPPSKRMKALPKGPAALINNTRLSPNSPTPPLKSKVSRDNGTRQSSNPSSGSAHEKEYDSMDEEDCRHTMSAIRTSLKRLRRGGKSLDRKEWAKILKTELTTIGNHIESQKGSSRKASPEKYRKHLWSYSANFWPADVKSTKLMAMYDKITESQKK

[9] = biological target: T4, Proteasome subunit beta (Trypanosoma cruzi) (UniProt O96673); test: Trypanosoma cruzi proteasome chymotrypsin-like activity (TcProtChymo) assay.; further: in the data most compounds retested in dose-response had high values; type: functional; conditions: 9.37 µM
T4 sequence (whole entry): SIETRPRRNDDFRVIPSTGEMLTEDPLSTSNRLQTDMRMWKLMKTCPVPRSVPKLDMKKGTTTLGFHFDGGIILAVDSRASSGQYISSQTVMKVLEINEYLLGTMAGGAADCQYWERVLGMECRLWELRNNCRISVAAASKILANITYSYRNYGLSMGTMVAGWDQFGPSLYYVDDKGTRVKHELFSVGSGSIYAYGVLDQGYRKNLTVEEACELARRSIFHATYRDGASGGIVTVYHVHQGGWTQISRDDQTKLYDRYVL

| Compound | Percent Effect [1] [%] | Percent Effect [2] [%] | Percent Effect [3] [%] | Percent Effect [4] [%] | Percent Effect (Trypanosoma cruzi) [%] | Percent Effect [5] [%] | Percent Effect (N/A) | Percent Effect (Homo sapiens) [%] | Percent Effect [6] [%] | Percent Effect [7] [%] | Percent Effect [8] [%] | Percent Effect [9] [%] |
| --- | --- | --- | --- | --- | --- | --- | --- | --- | --- | --- | --- | --- |
| Cc1nc(CN2CCCN(CC(=O)Nc3cccnc3)CC2)no1 | -3.59 | 18.2 | 4.53 | -8.79 | -0.294 | 4.84 | 15.2% and 14.2% | 23.7 | 5.71 | 9.41 | -14 |  |
| O=C(NCCCOCC1CC1)Nc1cccnc1N1CCOCC1 | -3.08 | 2.7 | -5.79 | 0.4 | -5.27 | -1.67 |  | 10.8 | -21.8 | 3.66 | 14.9 | 21.1 |
| CCC1=N[C@@]2(CC[C@@H]3CN(S(=O)(=O)N(C)C)C[C@@H]32)C(=O)N1CC(C)C | -1.28 | 10.4 | -3.92 | 6.82 | -2.07 | 3.23 |  | -7.21 | 5.29 | 11.5 | -6.8 | -0.696 |
| CC(C)(C)c1nc(CN2CCCC2CCc2ccccc2)no1 (stereo not given) | -4.12 | -2.6 | 4.97 | -2.77 | -6.18 | -0.712 |  | 27.2 | 0.971 | -14.6 | 1.21 | -5.91 |
| Cc1occc1C(=O)N1CCC2(CC1)C(c1cnn(C)c1)CC(=O)N2C (stereo not given) | -5.4 | 13.5 | 6.87 | -12.9 | -4.59 | 1.59 | 11.5% and 13.8% | 15.9 | -11.9 | 7.69 | -4.17 |  |
